# PubChem BioAssay AID1053180 (Broad Institute, 2014)
# “And” between values parts separate entries of the source, which are not always exact repeats. Equal entries are not always repeated. Screen size: about 9,600 compounds; about 20 (0.2%) were called active.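 Rule for the calls: active = highest normalized replicate activity of 15 or more, or at least half the replicates reach 15 or more; inactive = neither condition met.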 The list comes from a sample in which actives are over-represented; it also holds similar structures and randomly drawn compounds. More than one record can exist for a structure, and the calls need not agree.
# Test: Pax4 mRNA upregulation in alpha cells – RT-PCR, mouse alpha TC1 cells, single point, primary screen (AID 1053180);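 note: Pax4 Ct normalized to GAPDH with activation seen as lower delta delta Ct; plate controls were plate neutral control wells for no effect and Pax4 plasmid positive control for full effect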
# Settings: Pax4 mRNA qPCR, 6 days, at 10 µM, stronger effect = higher value, 100% = Pax4 plasmid added at qPCR
row,SMILES,activation
1,CCCNC(=O)[C@H]1[C@H](CO)[C@H]2Cn3c(ccc(/C=C/c4ccccc4)c3=O)[C@H]2N1CC1CC1,0% (inactive)
2,C[C@@H]1CN([C@H](C)CO)C(=O)CCCn2nncc2CO[C@@H]1CN(C)Cc1ccccc1C(=O)O,-0.0005% (inactive)
3,C/C=C/c1ccc(C2[C@H]3CNC[C@@H]2N3C(=O)Nc2ccc(C(F)(F)F)cc2)cc1 (some centres not stated),0.016% (inactive) and 0.0105% (inactive)
4,C[C@H](CO)N1C[C@H](C)[C@H](CN(C)Cc2ccc3c(c2)OCO3)Oc2ccc(NS(=O)(=O)c3cn(C)cn3)cc2CC1=O,0.004% (inactive)
5,CN(C)C(=O)c1cccc(-c2ccc(C3[C@@H]4CN(Cc5cocn5)C[C@H]3N4)cc2)c1 (some centres not stated),0.001% (inactive)
6,N#Cc1cccc(-c2ccc(C3[C@@H]4CN(C(=O)Nc5ccc(C(F)(F)F)cc5)C[C@H]3N4)cc2)c1 (some centres not stated),8.39% (active) and 0.03% (inactive)
7,COc1ccc(S(=O)(=O)N2C[C@H](O)COC[C@@H]3O[C@@H](CC(=O)N[C@H]4CCN(Cc5ccccc5)C4)CC[C@H]32)cc1,-0.0135% (inactive)
8,COc1ccccc1S(=O)(=O)N(C)C[C@@H]1OCc2cn(nn2)CCCC(=O)N([C@H](C)CO)C[C@H]1C,0.001% (inactive)
9,C[C@@H]1CCCCO[C@H](CN(C)Cc2ccncc2)[C@H](C)CN([C@@H](C)CO)C(=O)c2cc(NC(=O)Cc3ccccc3)ccc2O1,-0.0005% (inactive)
10,O=C(C[C@H]1CC[C@@H]2[C@H](COC[C@H](O)CN2Cc2nccs2)O1)N1CCC(Cc2ccccc2)CC1,0.0115% (inactive)
11,C[C@@H]1CN([C@H](C)CO)C(=O)c2ccccc2-c2ccccc2CO[C@@H]1CN(C)Cc1ccc2c(c1)OCCN2C,0.075% (inactive)
12,C[C@H]1CNC(=O)[C@H](Cc2ccc(C(F)(F)F)cc2)CCn2nncc2COC1,2.47% (inactive)
13,O=C(C[C@@H]1CC[C@H]2[C@@H](COC[C@H](O)CN2S(=O)(=O)c2cccc(F)c2)O1)NCc1ccncn1,0.011% (inactive)
14,COc1ccc(CN(C)C[C@@H]2Oc3ccc(NC(=O)Nc4ccc5c(c4)OCO5)cc3CC(=O)N([C@@H](C)CO)C[C@@H]2C)cc1,0.002% (inactive)
15,C[C@@H]1CNC(=O)[C@H](Cc2ccc(C(F)(F)F)cc2)CCn2nncc2COC1,0.259% (inactive)
16,Fc1cccc(CN2C[C@@H]3N[C@H](C2)C3c2ccc(/C=C/c3ccccc3)cc2)c1 (some centres not stated),3.54% (inactive) and 8.86% (active)
17,CO[C@H](CN(C)Cc1cc(F)ccc1F)[C@@H](C)CN(C(=O)Nc1ccc(C(F)(F)F)cc1)[C@H](C)CO,0.0245% (inactive)
18,O=C1CN(S(=O)(=O)c2cccc(F)c2)C[C@@H]2[C@@H](c3ccc(C4=CCCC4)cc3)[C@H](CO)N12,0.006% (inactive)
19,COc1ccc(-c2ccc(C3[C@@H]4CN(S(=O)(=O)c5ccccc5C)C[C@H]3N4)cc2)cc1 (some centres not stated),0.369% (inactive) and 0.0145% (inactive)
20,O=C(NC[C@@H]1[C@@H](c2ccccc2)[C@@H](CO)N1Cc1ccccn1)C1CCCC1,-0.003% (inactive)
21,O=C(Nc1ccccc1)N1CC(=O)N2[C@@H](CO)[C@H](c3ccc(C#CC4CCCCC4)cc3)[C@@H]2C1,0% (inactive)
22,CN(C)C(=O)c1cccc(-c2ccc(C3[C@@H]4CN(Cc5ccccc5F)C[C@H]3N4)cc2)c1 (some centres not stated),1.26% (inactive) and 21.9% (active)
23,Cc1noc(C)c1S(=O)(=O)N(C)C[C@@H]1Oc2c(NC(=O)c3ccc(-c4nccs4)cc3)cccc2C(=O)N([C@@H](C)CO)C[C@H]1C,-0.0005% (inactive)
24,Cc1noc(C)c1S(=O)(=O)Nc1ccc2c(c1)C(=O)N([C@H](C)CO)C[C@H](C)[C@H](CN(C)Cc1ccc(C(=O)O)cc1)OCCCC[C@H](C)O2,-0.0005% (inactive)
25,CO[C@@H]1CC[C@H]2CCOc3c(C#N)cccc3C(=O)N(C)CCCC(=O)N(C)C[C@H]1O2,0.001% (inactive)
26,N#Cc1cccc(-c2ccc(C3[C@@H]4CN(Cc5ccccc5)C[C@H]3N4)cc2)c1 (some centres not stated),2.74% (inactive) and 0.113% (inactive)

row,SMILES,activation
1,COc1cccc(-c2ccc(C3[C@@H]4CN(Cc5ccccn5)C[C@H]3N4)cc2)c1 (some centres not stated),0.0705% (inactive) and 213% (active)
2,CN(C)c1ccc2c(c1)[C@@H]1C[C@@H](CC(=O)NC3CCCCC3)O[C@@H](CO)[C@@H]1O2,0.029% (inactive)
3,COc1cccc(-c2ccc3c(c2)[C@@H]2[C@@H](CCN2S(=O)(=O)C2=NC(C)C=N2)[C@H](CO)N3C)c1 (some centres not stated),0.001% (inactive)
4,O=S(=O)(c1ccc(F)cc1)N1C[C@@H]2N[C@H](C1)C2c1ccc(/C=C/c2ccccc2)cc1 (some centres not stated),8.33% (active) and 0.035% (inactive)
5,COc1ccccc1NC(=O)N1CC(=O)N2[C@H](CO)[C@@H](c3ccc(C#CC(C)C)cc3)[C@@H]2C1,0.007% (inactive)
6,Cc1ccccc1S(=O)(=O)N1C[C@@H]2N[C@H](C1)C2c1ccc(/C=C/c2ccccc2)cc1 (some centres not stated),0.183% (inactive)
7,C[C@@H](NC(=O)C[C@H]1CC[C@@H]2[C@@H](COc3ccc(NC(=O)C4CCOCC4)cc3C(=O)N2C)O1)c1ccccc1,0.0015% (inactive)
8,CO[C@H]1CN(C)C(=O)c2ccc(NC(=O)c3nc4ccccc4s3)cc2OC[C@H](C)N(Cc2cccnc2)C[C@@H]1C,0.009% (inactive)
9,CO[C@@H]1CC[C@@H]2CCOc3c(C#N)cccc3C(=O)N(C)CCCC(=O)N(C)C[C@H]1O2,0% (inactive)
10,O=C(CN1CCOCC1)N[C@@H]1CC[C@@H](CCn2cc(C3CC3)nn2)O[C@@H]1CO,0.0035% (inactive)
11,COc1ccc2c3c([nH]c2c1)[C@H](CO)N(Cc1ccccc1F)CC31CN(CC2CC2)C1,0.011% (inactive)
12,O=C(C[C@H]1CC[C@H]2[C@@H](COC[C@@H](O)CN2S(=O)(=O)c2ccc(F)cc2)O1)NCCN1CCCCC1,0.003% (inactive)
13,COc1ccc2c3c(n(C)c2c1)[C@@H](CO)NCC31CCN(CC2CCCCC2)CC1,0.027% (inactive)
14,CO[C@H]1CC[C@@H]2CCOc3ccc(C#N)cc3C(=O)N(C)[C@H](C)C(=O)N(C)C[C@@H]1O2,0.001% (inactive)
15,CN1C(=O)c2cc(NC(=O)c3cnccn3)ccc2OC[C@@H]2O[C@H](CC(=O)NCC3CCCCC3)CC[C@@H]21,0.05% (inactive)
16,CCCN1C[C@H](C)[C@H](OC)CN(C)C(=O)c2ccc(NS(=O)(=O)c3cn(C)cn3)cc2OC[C@@H]1C,0.0005% (inactive)
17,C[C@@H]1CN([C@@H](C)CO)C(=O)Cc2cc(NC(=O)C3CCCCC3)ccc2O[C@@H]1CN(C)Cc1ccc(Cl)c(Cl)c1,46.5% (active)
18,COc1ccc2c3c([nH]c2c1)[C@H](CO)N(S(=O)(=O)c1cn(C)cn1)CC31CCN(CC2CCCCC2)CC1,0.0045% (inactive)
19,CC(C)(O)C#Cc1ccc([C@H]2[C@H]3CN(S(C)(=O)=O)CCCCN3[C@H]2CO)cc1,0.0005% (inactive)
20,COc1cccc(-c2ccc3c(c2)O[C@H](CN(C)Cc2cccnc2)[C@H](C)CN([C@@H](C)CO)S3(=O)=O)c1,0.057% (inactive)
21,O=C(c1ccc2c(c1)OCO2)N1C[C@@H]2N[C@H](C1)C2c1ccc(/C=C/c2ccccc2)cc1 (some centres not stated),0.452% (inactive) and 0.1% (inactive)
22,COc1ccc(C[C@@H]2CCn3cc(nn3)COC[C@H](C)NC2=O)cc1,0.0005% (inactive)
23,Cc1ccccc1-c1ccc(C2[C@@H]3CN(Cc4ccc5c(c4)OCO5)C[C@H]2N3)cc1 (some centres not stated),0.039% (inactive) and 0.046% (inactive)
24,COCC(=O)Nc1ccc2c(c1)[C@H]1C[C@@H](CC(=O)N[C@@H](C)c3ccccc3)O[C@@H](CO)[C@H]1O2,0.004% (inactive)
25,COc1ccccc1NC(=O)N1C[C@@H]2N[C@H](C1)C2c1ccc(-c2cccc(C#N)c2)cc1 (some centres not stated),0.02% (inactive) and 0.24% (inactive)
26,C[C@H](CO)N1C[C@H](C)[C@@H](CN(C)Cc2ccc(Oc3ccccc3)cc2)Oc2c(NC(=O)CCC(F)(F)F)cccc2C1=O,0.039% (inactive)
